Assay outcomes: PubChem, several laboratories
Compounds with a hit are over-represented: about 32% of the library has one in this group of screens.
CYP2C19 activ: cytochrome P450 2C19 (human) activation | P33261 | recombinant CYP2C19, luciferin-H EGE luminescence; active compounds read high; 0 = fully inhibited enzyme, 1 = untreated enzyme | activation factor at 5 µM | 96,000 tested, under 10 active;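 active = activation factor of at least 2 at 5 µM in the primary screen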;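 note: 0 = wells with 2.5 mM tranylcypromine and 1 = vehicle-only wells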
Target sequence (P33261 whole entry, looked up): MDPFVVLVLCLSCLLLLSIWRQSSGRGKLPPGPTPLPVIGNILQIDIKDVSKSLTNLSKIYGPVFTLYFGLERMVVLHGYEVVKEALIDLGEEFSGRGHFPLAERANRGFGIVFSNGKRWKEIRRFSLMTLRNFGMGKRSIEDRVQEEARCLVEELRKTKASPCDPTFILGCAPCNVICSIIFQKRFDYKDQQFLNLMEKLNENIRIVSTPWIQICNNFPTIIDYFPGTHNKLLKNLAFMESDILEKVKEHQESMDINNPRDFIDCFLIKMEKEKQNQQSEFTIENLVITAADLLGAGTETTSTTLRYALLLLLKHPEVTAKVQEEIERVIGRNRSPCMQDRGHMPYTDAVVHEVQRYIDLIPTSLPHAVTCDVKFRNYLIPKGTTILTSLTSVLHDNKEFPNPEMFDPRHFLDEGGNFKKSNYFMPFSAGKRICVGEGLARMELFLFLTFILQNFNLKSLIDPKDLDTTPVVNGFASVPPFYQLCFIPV
CYP2C9 act: CYP2C9 (human) activation. P11712. recombinant CYP2C9, luciferin-H conversion, luminescence; active compounds read high; factor 1 = untreated enzyme, 0 = blocked. activation factor at 5 µM. actives 1.4% (n = 96,000). AID 1024;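 active = activation factor of 2 or more for CYP2C9 at a 5 µM dose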;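 note: 0 = sulfaphenazole-blocked wells and 1 = vehicle-only wells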
CYP2C19 inh: human CYP2C19 inhibition; P33261; CYP2C19 Supersomes, luciferin-H EGE luminescence, 30 min; inhibition, % at 5 µM; actives 21% (n = 96,000);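 active = CYP2C19 inhibition above a set limit at 5 µM in the primary screen, cut at about 50% in these data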;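 note: plate controls were negative control wells for no effect and 2.5 mM tranylcypromine positive control for full effect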
PostGolgi ctrl: inhibits growth of the yeast control strain; efflux-deficient yeast background strain, growth absorbance A615, 16 h; inhibition, % at 10 µM; actives 5% (n = 98,000)
PostGolgi yeast: growth inhibition of a yeast mutant, post-Golgi transport screen | actives 0.9% (n = 98,000) | AID 739 | post-Golgi transport phenotypic cell assay | inhibition, % at 10 µM;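 note: yeast cells grown in 1536-well plates; yeast grown about 18 h at 30C before absorbance read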
CYP2C9 inh: blocks human cytochrome P450 2C9; CYP2C9 Supersomes, luciferin-H conversion, luminescence; P11712; inhibition, % at 5 µM; actives 20% (n = 96,000);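 active = blocking of liver enzyme CYP2C9 beyond about 50% at 5 µM, limit read from the data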
* = called active by the depositor; nt = no result shown. Cut-off read from the data, not from the text of the source, unless noted: active = inhibition above about 30%; inactive = the rest.

SMILES	CYP2C19 activ	CYP2C9 act	CYP2C19 inh	PostGolgi ctrl	PostGolgi yeast	CYP2C9 inh
CCCCn1c(O)c(C(C)=NCc2cc(OC)cc(OC)c2)c(=O)[nH]c1=O	0.1	0	87*	20	-7	98*
Cn1cc(C(=O)N2CCC3(CC2)OCCO3)c2c3ccccc3n(C)c2c1=O	0.9	0.9	10	4	-10	8
Cc1ccc(S(=O)(=O)Nc2cc(C(=O)N3CCC4(CC3)OCCO4)ccc2N2CCCCC2)cc1	0.5	0.4	54*	25	-1	63*
COCCOC(=O)c1c(C)oc2ccc(OC(=O)N(C)C)cc12	0.4	0.6	63*	11	8	42
Cc1ccccc1C1=NCC(=O)N(CC(=O)N2CCCCC2)c2sc(C)c(C)c21	0.6	0.6	45	2	18	40
CCOC(=O)[C@@]1(C#N)[C@@H]2C=CC(C(N)=O)=CN2[C@@H](C(N)=O)[C@@H]1c1cccc(Cl)c1	0.6	0.4	39	3	1	59*
Cc1sc2ncn(CC(=O)NCCCC(=O)N3CCC4(CC3)OCCO4)c(=O)c2c1C	0.5	0.9	49	36*	-13	13
COC(=O)c1c(C)[nH]c(C(=O)C(Cc2ccccc2)N(C)C)c1C (stereo not drawn)	0.1	0.1	92*	11	5	92*
COc1ccc(OC)c(CN2CCN(C(=O)COc3cccc(C)c3)CC2)c1	0.4	0.6	62*	4	8	40
CN1CC=C(c2c[nH]c3ccccc23)CC1	nt	nt	nt	5	-1	nt
Oc1ccc(/C=N/NP(=S)(c2ccccc2)c2ccccc2)cc1O	0.1	0	90*	4	-5	99*
COc1ccccc1CN1CCN(C(=O)COc2cccc(C)c2)CC1	1	0.9	3	23	8	8
CN1C(=O)c2ccccc2Sc2ccc(C(=O)N3CCC4(CC3)OCCO4)cc21	1	0.7	0	5	11	28
Cn1c(=O)cc(SCC(=O)N2CCC3(CC2)OCCO3)c2ccccc21	0.8	2.1*	16	-1	4	-105
Cc1cccc(C)c1NC(=O)CN(C)CC(=O)Nc1ccc(C#N)c(Cl)c1	0.6	0.5	36	-3	-9	53*
Cc1ccc(Cn2nnnc2CN2CCC(n3nnc4cc(C(F)(F)F)ccc43)CC2)cc1	0.7	0.3	35	62*	12	73*
COC(=O)C(C)Oc1cc(C)cc2oc(=O)c3c(c12)CCCC3 (stereo not drawn)	0.4	0.1	55*	15	3	92*
CC(C)=CCC12CN3CCN(CC(C3)C1=O)C2	1	1	0	-12	-8	-2
CC12CCCCC1=[N+]([O-])CN2O (stereo not drawn)	1	0.7	2	15	3	28
CCOC(=O)c1cn2nc(OP(=S)(OCC)OCC)cc2nc1C	0	0.2	98*	9	15	82*
CC(N)Cc1c[nH]c2cc3c(cc12)OCCO3 (stereo not drawn)	0.9	0.7	10	19	-7	27
Cc1ccc(N)c(C(=O)c2ccccc2)c1	0.2	1	85*	3	-1	3
CC(C)N1C(=O)CCC1C(=O)N1CCC2(CC1)OCCO2 (stereo not drawn)	1	1	-5	13	4	-3
Cn1c(=O)cc(OCC(=O)N2CCN(C3CCCCC3)CC2)c2ccccc21	0.9	1.2	9	0	4	-21
COC(=O)c1cc(COc2cc(C)cc3oc(=O)c4c(c23)CCC4)c(C)o1	0.2	0	78*	nt	nt	97*
SMILES	CYP2C19 activ	CYP2C9 act	CYP2C19 inh	PostGolgi ctrl	PostGolgi yeast	CYP2C9 inh
CCOC(=O)C1=C(N)Oc2cc(C)oc(=O)c2C12C(=O)N1c3c(cc(OC)cc32)C(C)=CC1(C)C (stereo not drawn)	0.5	0.8	46	-2	-8	22
C[C@H]1CCCC(=O)CCC/C=C/c2cc(O)cc(O)c2C(=O)O1	0.1	0.1	88*	19	-1	90*
COc1ccc(N2C(=O)CC(N3CCC(n4c(=O)[nH]c5ccccc54)CC3)C2=O)cc1 (stereo not drawn)	0.8	1.1	18	-5	-3	-9
CCOC(=O)c1nc2ccccc2c(=O)n1-c1cccc(C)c1	0.6	0.5	41	1	-4	52*
CC(=O)OC1N=C(c2ccccc2)c2cc(Br)ccc2N(C)C1=O (stereo not drawn)	1	0.9	-4	9	-3	7
COC(=O)C1C2c3ccccc3OC1(C)N=c1s/c(=C/c3cnn(C)c3C)c(=O)n12 (stereo not drawn)	0.6	0.3	40	48*	4	68*
CCCC1(CCC)C(=O)NC(=Nc2ccccc2)NC1=O	0.9	0.5	7	12	-2	54*
CCOCC(=O)NC1CCSC1=O (stereo not drawn)	1	0.9	-3	6	-3	6
COC(=O)C1=C(N)Oc2c(c(=O)oc3ccccc23)[C@]12C(=O)N(C)c1ccccc12	0.3	0.3	68*	-3	-4	68*
CC(=O)OC1C2CCC1C(N1CCCC1)CC2 (stereo not drawn)	1.2	1.5	-15	3	-1	-47
O=C(c1cc(Br)ccc1Cl)N1CCC2(CC1)OCCO2	0	0.5	98*	10	7	54*
COc1cc(C2SCC(=O)Nc3c2c(=O)[nH]n3C2CCCCCC2)cc(OC)c1OC (stereo not drawn)	0.9	0.8	7	2	3	16
O=c1cccc2n1CC1CC2CN(c2ncnc3c2cnn3-c2ccccc2)C1 (stereo not drawn)	0.8	0.6	15	-8	5	41
CCOC(=O)c1[nH]c(C)c(C(=O)N2CCC3(CC2)OCCO3)c1C	0.8	0.9	17	14	7	13
CC(=O)c1c(C)n(CCCOC(C)C)c2ccc(O)cc12	0.4	0.4	62*	3	-4	55*
CCOC(=O)N(C)c1ccc(C(O)(C(=O)OCC)C(F)(F)F)cc1 (stereo not drawn)	0.4	0.3	61*	14	-1	70*
Nc1c(C(=O)NCCN2CCOCC2)c2nc3ccccc3nc2n1Cc1ccco1	0.8	0.7	17	12	-10	27
Fc1ccccc1CCNCc1cccc(Cl)c1Cl	0.1	0.7	86*	6	-2	29
CCC(C)NC(=O)c1c(N)n(CC2CCCO2)c2nc3ccccc3nc12 (stereo not drawn)	0.8	0.7	20	56*	0	31
C=C1C(O)(c2ccccc2)C2CC[N+]1(C)CC2 (stereo not drawn)	0.9	1	6	-6	-1	1
CC1(C)CN=C(Nc2ccc(F)c(F)c2)S1	0.4	0.7	62*	6	1	26
CCOC(=O)c1cc(C(O)(C(=O)OC)C(F)(F)F)c(/N=C/N(C)C)o1 (stereo not drawn)	0.8	0.8	19	-3	-8	25
O=C(CNC(=O)c1ccccc1)Nc1ccc(Br)cc1C(=O)c1ccccc1	0.5	0.8	47	31*	-5	22
CN(C)C1=NC(N(C)C)=NP(N(C)C)(N(C)C)=N1	1.1	1	-7	4	16	1
